Out of some 69,000 compounds screened, about 8,600 (12%) showed an effect of 50% or more. The list comes from a sample in which strong results are over-represented; it also holds similar structures and randomly drawn compounds.

The test deals with Plasmodium berghei. As to the kind of experiment: Screen against P. berghei liver stage (PbLuc), transformed with Luciferase, at 10uM. The test is classed as functional, HepG2. The conditions noted are these: tested at 10 uM.
For `Cc1nc(CNC(=O)c2cc(COc3ccccc3F)[nH]n2)n[nH]1`, the INHIBITION was 17%.
On to `CC(C)CN1C[C@@H]2C[C@H](C(=O)Nc3cccnc3)[C@H](C1)O2`, for which the INHIBITION is given as 2.27%.
As to `COc1cccc(OCCCc2cc(C#N)ccn2)c1`, the INHIBITION was 55.6%.
To `CCC(O)CN(Cc1ccccc1)S(=O)(=O)c1cnc(C)s1` (stereo unspecified) belongs 52.6%.
Then `CCc1c(C(=O)N2CCNC(=O)C2)cnn1C(C)(C)C`, with 3.73%; and `Cc1noc(C)c1CN1C[C@H](OCC(=O)N(C)C)[C@H]2COC[C@H]21`, with 15.3%.
Regarding `CC(C)N1CCC2(CCCN(C(=O)c3cncn3C)C2)CC1`, the INHIBITION is recorded as 23.1%.
To `CCC1COCCN1C(=O)NCc1nccn1CC(C)C` (stereo unspecified) belongs 8.59%.
Then `CNC(=O)N1C[C@@H]2C[C@H](C(=O)Nc3cccnc3)[C@H](C1)O2`, with 54.4%; and `O=C(c1cccnc1N1CCOCC1)N1CCCC(n2cncn2)C1` (stereo unspecified), with 36.1%; and `Cc1cnn(CC2CN(Cc3nc(C)c(C)o3)CCO2)c1` (stereo unspecified), with 11.4%.
To `CC(C)C(=O)NCc1ccnc(Oc2ccc(F)cc2)c1` belongs 32.5%; to `CO[C@@H]1CN(c2ccccc2)S(=O)(=O)[C@@]12CCN(CC1CC1)C2`, 22.2%; to `CC1(C)CN(Cc2csc(CS(C)(=O)=O)n2)Cc2ccccc21`, 60.8%.
For the compound `Cc1nn(C)cc1Cn1c(=O)ccc2ccccc21`, the INHIBITION worked out at 33%.
Take `CCCC(C)CN1CCC(n2cc(C3CCCC3)nn2)CC1` (stereo unspecified): the INHIBITION was found to be 61.1%.
Then `Cc1cnn(CCNCc2nnc(Cc3ccccc3)o2)c1`, with 2.97%; and `CC(NC(=O)NCC1(O)CCC1)c1ccc(OCC2CC2)c(F)c1` (stereo unspecified), with 13.4%; and `Cc1nccn1-c1ccc(NS(=O)(=O)c2cnn(C)c2)cn1`, with 4.95%.
For the compound `Cc1nc(Nc2nnc(C)s2)cc(C2CCCN2)n1` (stereo unspecified), the INHIBITION is recorded as -24.595%.
To `CC(C)c1nc(C2CCCN2Cc2ccncc2Cl)no1` (stereo unspecified) belongs 53.9%; to `CCOCCN1CCC(C(=O)c2cc(F)ccc2F)CC1`, 60.5%.
Then `c1cncc(OC2CCN(CCn3cc4ccccc4n3)CC2)c1`, with 50.8%; and `CCC(NC(=O)C1CCN(S(=O)(=O)N(C)C)CC1)c1ccc(C)c(C)c1` (stereo unspecified), with 21.8%; and `CCc1nn(C)c2[nH]nc(NC(=O)c3ccccc3COC)c12`, with 33.7%.
To `Cc1cc(C(=O)NC(C)Cc2cccc(Cl)c2)n(C)n1` (stereo unspecified) belongs 18.6%; to `CNc1nc(C2CCCN(C(=O)C(C)C)C2)nc2c1CN(C)CC2` (stereo unspecified), 12.3%; to `CC(C)Cc1nc(C[S+]([O-])CC(=O)NCc2ccccc2)no1` (stereo unspecified), -5.1%.
As for `CCc1c(C)nc2cc(C3CCN(Cc4cccc(F)c4)C3)nn2c1O` (stereo unspecified), the INHIBITION is 77.3%.
Turning to `CN(CCO)Cc1nnc(C2CCN(CC3[C@H]4CNC[C@@H]34)CC2)n1C` (stereo partly specified), the INHIBITION is reported as -3.55%.
Then `Cc1nc(CN2CCOCC3(CCCN(c4cnccn4)C3)C2)cs1` (stereo unspecified), with 15.4%; and `COCCN1CCN(c2ccc3ccc(C(=O)NC4CC4)cn23)CC1`, with 18.6%.
As for `CN(Cc1cc(C[C@@H]2C[C@H](N)C2(C)C)no1)c1ccccc1`, the INHIBITION was found to be 54.3%.
Take `Clc1ccccc1CN1CCCC(c2nnc(-c3cnccn3)o2)C1` (stereo unspecified): the INHIBITION stood at 2.71%.
Then `Cn1cccc1C(=O)N1C[C@@H]2C[C@@H](c3nnc(C4CC4)o3)O[C@@H]2C1`, with 43.9%.
Turning to `COC(=O)c1ccnn1COc1ccc(Cl)cc1`, the INHIBITION is 16%.
Then `CC(C(=O)NCc1ccnc(N2CCCCCC2)c1)n1cccn1` (stereo unspecified), with -39.6%; and `CNC(=O)[C@H]1C[C@@H]2CCN(Cc3ccc4c(c3)OCO4)C[C@@H]2O1`, with -9.18%; and `Cc1cnn(CC2CCCN2CC(=O)N(C)Cc2ccsc2)c1` (stereo unspecified), with 34.5%.
To `Cc1ccccc1Cn1cnc2oc(C)c(C(=O)O)c2c1=O` belongs 0.348%; to `CCCc1cc(N2CCC(Cc3cccc(C(N)=O)c3)C2)nc(C)n1` (stereo unspecified), 5.67%.
To `Cc1ccc(CN2Cc3ccnn3CC(C(=O)NCC3CC3)C2)o1` (stereo unspecified) belongs -31%; to `Cc1ccoc1C(=O)NCC(c1ccccc1Cl)N1CCOCC1` (stereo unspecified), 30.5%; to `CCn1ccc(NS(=O)(=O)c2cccc(CSC)c2)n1`, -3.83%.
`CCOc1cc(C)nc(N2CCN(C(C)c3nc(C)no3)CC2)n1` (stereo unspecified): the INHIBITION is 18.7%.
To `CC(C)CN1CCC2(C1)CN(c1ncccn1)C2` belongs 5.12%.
To `COCc1nc(CNc2cccc(-c3nc(C)c(C)o3)c2)cs1` belongs 65.3%; to `COc1c(C2CCCN2Cc2cn3ccsc3n2)c(C)nn1C` (stereo unspecified), 65.6%; to `COCCN1CCCn2cnc(CN(C)C(C)C)c2C1`, 21.7%.
For the compound `Cn1cc(CN2CCCN(C(=O)c3cc[nH]n3)CC2)cn1`, the INHIBITION is given as 23.2%.
To `Cc1cc(C(=O)N2CCO[C@H]3[C@H](OCCN(C)C)CC[C@@H]32)c(C)[nH]1` belongs 24.3%.
For the compound `Cc1ccc(CN2CCn3c(COc4cccnc4)cnc3C2C)o1` (stereo unspecified), the INHIBITION was determined as 25.8%.
Then `Cn1cnc(-c2nc(C(=O)NCC3CCCO3)c3ccccn23)c1` (stereo unspecified), with 4.08%.
To `COCCC1COC2(CCN(C(=O)c3cccnc3)CC2)C1` (stereo unspecified) belongs 34.6%; to `CCN1CCC(CC(=O)NCc2nc(C)cc(C)n2)CC1`, 69.9%.
Then `CSc1ccc(NS(=O)(=O)c2cnn(C)c2)cn1`, with 1.81%; and `Cc1nc(CN2C[C@@H]3CN(C(=O)c4ccco4)C[C@@H]3C2=O)cs1`, with 40.4%.
Consider `CNC(=O)Cc1ccc(-n2ccnc2-c2cccc(C(=O)O)c2)cc1`, for which the INHIBITION is reported as 15.6%.
With `Cn1nnc(NCc2ccc(OCc3ccc(Cl)cc3)cc2)n1`, the INHIBITION came out at -47.4%.
To `CC1COCCN1C(=O)c1ccc(=O)n(CCOc2ccccc2)n1` (stereo unspecified) belongs 4.41%; to `CN(C)C1(CNc2nccc(C3CCCC3)n2)CCOCC1`, -15.3%; to `O=C(C1CCCc2[nH]ncc21)N1CCCCCC1` (stereo unspecified), 46.6%.
To `Cc1nc(-c2cc(C(=O)NCCN3CCOCC3)c3ccccn23)cs1` belongs -11.6%; to `CCn1cnc(NC(=O)NCC2CCS(=O)(=O)CC2)n1`, 4.12%.
Take `CCC1CN(C)c2ccccc2CN1C(=O)Nc1cccc(F)c1` (stereo unspecified): the INHIBITION was 60.2%.
As to `Cc1noc(CCCC(=O)N2CCCC2c2ccsc2)n1` (stereo unspecified), the INHIBITION is 0.914%.
Then `Cc1ccc(CN2Cc3nnn(C)c3C(COCc3ccccc3)C2)o1` (stereo unspecified), with 28.4%; and `O=C(Cn1nc(-c2ccc(F)cc2)oc1=O)NCc1ccncc1`, with -6.79%.
In the case of `Cc1nnc(C2Cc3ccccc3CN2Cc2nc(C3CC3)no2)o1` (stereo unspecified), the INHIBITION is 23.7%.
Then `COc1ccc(CN(Cc2cccnc2)CC2CCCO2)c(OC)c1` (stereo unspecified), with 22.2%; and `CC(C)NC(=O)CCCn1cnc2ccccc2c1=O`, with 10.5%.
To `CN1CCCc2cc(NC(=O)N3CCOC(C(N)=O)C3)ccc21` (stereo unspecified) belongs 68.5%; to `O=C(O)c1cccc(N2CCC(Oc3cccc(F)c3)CC2)n1`, 35%; to `COc1ccc(NC(=O)NCc2cccc(N(C)C)n2)c(Cl)c1`, 7.49%.
To `CN(C(=O)c1ccc2c(c1)nc(N1CC[C@H](O)C1)n2C)C1CCSCC1` belongs -1.04%.
Turning to `COCCNC(=O)c1cc(OC)c2ccoc2c1`, the INHIBITION was 27.7%.
Then `Cc1nc(N2CCCC2)nc2c1CCN(C(=O)NC1CCCC1)CC2`, with -6.23%; and `Cc1ccccc1CCNC(=O)C1CC(=O)N(CC(F)(F)F)C1` (stereo unspecified), with 55.5%; and `COc1cc(COCC2CCN(Cc3ccccn3)CC2)cc(OC)c1`, with 6.54%.
Then `CN1CCN(C(=O)c2nc3c(o2)CN(C(=O)c2cccnc2)C3)CC1`, with 50.1%.
To `COc1ccnc(N2CCC3(CCCN(C(C)C)C3=O)C2)n1` (stereo unspecified) belongs 48.8%; to `Cc1cccc(S(=O)(=O)N2CSCC2C(=O)NCC2CC2)c1` (stereo unspecified), -14.3%; to `O=C(C1CCCC1)N1CCO[C@H]2[C@H](OCC3CCOCC3)CC[C@@H]21`, -26.5%.
For `O=C1[C@H]2CN(S(=O)(=O)c3ccccc3)C[C@H]2CN1Cc1cccnc1`, the INHIBITION was determined as -29%.
To `CN1CCC(NC(=O)c2cc(F)cc(Cl)c2O)C1=O` (stereo unspecified) belongs 26.5%.
Then `Cc1ccccc1CC1(CO)CCCN(c2ncccc2C#N)C1` (stereo unspecified), with 56.8%; and `O=S(=O)(NCC1OCCc2cn(Cc3ccccn3)nc21)C1CC1` (stereo unspecified), with 10.7%.
To `Cc1ccc(C)c2c1NC(=O)C2CC(=O)O` (stereo unspecified) belongs -95.1%; to `CCc1c(C(=O)N2CCN(c3cnccn3)CC2)cnn1C(C)(C)C`, -0.219%; to `CC(Nc1ccc(F)cc1)c1nnnn1-c1ccccc1` (stereo unspecified), 81.7%.
As for `O=C(NCCNc1ncccn1)c1scnc1Cl`, the INHIBITION turned out to be 11.9%.
To `Nc1cc2c(nn1)CCN(C(=O)CCC1CCCCC1)C2` belongs 62.6%; to `Cc1ccc(CNC(=O)c2cc(CN3CCC(O)CC3)on2)s1`, 13.7%.
Regarding `Cc1ccc(C(=O)NCc2ccnc(N3CCN(C)CC3)c2)cn1`, the INHIBITION stood at 38.9%.
Then `O=C(c1cnccn1)N1CCC(CN2CCOCC2)CC1`, with 30%.
To `c1cnc2[nH]nc(C3CCN(Cc4ccsc4)CC3)c2c1` belongs 22%; to `Cn1cnnc1C1CCCN(C(=O)COc2ccccc2Cl)C1` (stereo unspecified), -37.7%; to `O=C(Nc1ccc(-n2ccc(C(=O)O)n2)cc1)c1ccccc1`, 39.5%.
As for `CC(C)NC(=O)c1cc(Br)c2c(c1)OCCO2`, the INHIBITION is listed as -48.4%.
To `COc1cc(CN2CCC3(CC2)[C@H](O)C[C@@H]3OCCO)ccc1F` belongs 51.1%; to `O=C(NCCS(=O)(=O)N1CCN(c2ncccn2)CC1)c1ccccc1`, -101%.
To `c1ccc(-c2nnc([C@H]3CCN(C4CCOCC4)C3)o2)cc1` belongs 18.4%; to `CCC(CC)C(=O)N1CCC(c2nn(CCN)c3nccnc23)C1` (stereo unspecified), 41.2%; to `O=C(NCc1ccncc1)c1nc2c(o1)CN(C(=O)c1cccnc1)C2`, 29%.
Then `Cc1ccc(C)c(S(=O)(=O)NC(=O)c2ccc(C)[nH]c2=O)c1`, with 52.3%.
On to `CS(=O)(=O)N1CCCC1c1cccc(Cc2ccccc2F)n1` (stereo unspecified), for which the INHIBITION is on record as -51.4%.

These data come from ChEMBL document CHEMBL4513216, “Probing the Open Global Health Chemical Diversity Library for Multistage-Active Starting Points for Next-Generation Antimalarials” (ACS Infect Dis, 2020).
